NPC1 prom act: activates the NPC1 promoter; 320,000 compounds, 2.4% hits; Potency, µM (series often up to 9.22 µM), inactives show at the top dose activation, most hits filed as activators; Huh7 NPC1 promoter luciferase reporter, 24 h; further: % of control where 0% means no effect; nearly all actives have a fitted effect of over 60% in size
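In 1536-well qHTS, Huh7 cells harboring an NPC1 promoter–luciferase construct received compound for 24 h; activation was quantified by luminescence following luciferase reagent addition.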
SMN2 splice up: SMN2 splice variant enhancement. HEK293 SMN2-luciferase splicing reporter, luminescence, 30-36 h. Potency, µM (doses to about 46.1 µM), inactives show at the top dose activity change, positive = activation, most hits filed as activators. 210,000 compounds, 2.8% hits; further: % of control where 0% means no effect; nearly all actives have a fitted effect of over 55% in size
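qHTS luciferase splicing reporter: luminescence rises when SMN2 exon 7 is included in transfected HEK293 cells. Compound exposure lasted 30-36 h at 37C, with 4.5 mM final sodium butyrate as control, followed by a ONE-Glo read.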
ELG1 genotoxic: induces genotoxicity in HEK293T cells with luciferase-tagged ELG1 | HEK293T ELG1-luciferase reporter, luminescence, 16 h | Potency, µM (top dose mostly 46 µM), for inactives: at the top dose activity change, positive = activation, usual class: activators | 330,000 compounds, 1.3% hits | AID 504466; further: % of control where 0% means no effect; nearly all actives have a fitted effect of over 60% in size
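16 hr compound incubation (37 °C, 5% CO2) of HEK293T cells carrying luciferase-tagged ELG1; luciferase then measured by ONE-Glo luminescence after 30 min at RT.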
Luc counter: Kinase-Glo luciferase inhibition (counter-screen). 200,000 compounds, 0.28% hits. Potency, µM (series often up to 38.3 µM), for the others: top-dose activity change, negative = inhibition, hits mostly inhibitors. Kinase-Glo luciferase, ATP luminescence, 8 min; further: on the % scale 0 is the no-effect control and ±100 the full control effect; nearly all actives have a fitted effect of over 60% in size
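Compounds were added to a substrate mix at pH 7.2 (50 mM imidazole, 10 uM ATP, within the enzyme's linear range), followed by Kinase-Glo detection reagent; luminescence was measured after 8 minutes at ambient temperature.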
Rab9 promoter act: Rab9 promoter activation. Huh7 Rab9 promoter-luciferase reporter, luminescence, 24 h. Potency, µM (titrated, usually from 9.22 µM), inactives show at the top dose activation, negative = inhibition, usual class: activators. 320,000 compounds, 2.8% hits. AID 485297; further: % of control where 0% means no effect; nearly all actives have a fitted effect of over 60% in size
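Using Huh7 cells stably transfected with Rab9 promoter–luciferase, compounds were incubated 24 h at 37 °C, 5% CO2; luciferase luminescence was read 10 min after reagent addition.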
FLuc counter: firefly luciferase modulation, counter-screen for miR-21 project; P08659; purified FLuc, Km substrates, luminescence inhibition; Potency, µM (series often up to 57.5 µM), for inactives: top-dose activity change, negative = inhibition, usual class: inhibitors; 360,000 compounds, 6.9% hits;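 further: plate controls were vehicle for no effect and reference inhibitor for full effect; nearly all actives have a fitted effect of over 55% in size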
Target sequence (P08659 whole entry, looked up): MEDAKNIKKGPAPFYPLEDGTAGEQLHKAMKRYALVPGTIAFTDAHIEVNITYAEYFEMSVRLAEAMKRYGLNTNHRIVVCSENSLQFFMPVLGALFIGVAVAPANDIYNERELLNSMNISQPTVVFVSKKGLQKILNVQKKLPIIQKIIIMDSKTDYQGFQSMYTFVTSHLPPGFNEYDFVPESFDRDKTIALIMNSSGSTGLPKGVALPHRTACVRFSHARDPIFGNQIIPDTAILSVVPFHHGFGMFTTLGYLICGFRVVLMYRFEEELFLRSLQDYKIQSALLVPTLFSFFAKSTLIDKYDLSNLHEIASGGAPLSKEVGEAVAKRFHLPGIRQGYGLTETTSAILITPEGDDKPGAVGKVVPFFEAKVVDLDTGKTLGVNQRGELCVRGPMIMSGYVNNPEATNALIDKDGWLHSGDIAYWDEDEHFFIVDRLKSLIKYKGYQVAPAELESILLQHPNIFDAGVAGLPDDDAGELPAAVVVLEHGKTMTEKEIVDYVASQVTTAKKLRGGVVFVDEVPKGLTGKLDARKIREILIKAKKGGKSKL
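Purified P. pyralis luciferase, 10 nM final, with Km-level 10 uM D-luciferin and 10 uM ATP in 50 mM Tris acetate pH 7.5, 10 mM Mg acetate, 0.01% Tween-20, 0.05% BSA; 6-point qHTS titration about 60 µM downward; luminescence read.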
Starred values were filed as active, the others as inactive. In the library only some 7.5% were active in any assay of this set; here they are far more common. The call rests on the fitted dose curve; in most records, active means well fitted curve in the direction sought with a large enough effect; inconclusive means small, poorly fitted or top-dose-only effect, or another doubt; inactive means no such curve, though single readings can be large; an effect the other way counts as inactive or inconclusive. Potency means the concentration at half of the fitted maximal effect.

For O=C(CSc1ncc(-c2ccc(F)cc2)[nH]1)N1CCCCC1 the results were NPC1 prom act 28%, SMN2 splice up 11µM*, ELG1 genotoxic inconclusive, Luc counter -2%, Rab9 promoter act inconclusive and FLuc counter inconclusive.
CCC(=O)Oc1ccc(C(=O)Nc2cccc(C(=O)NCC(C)C)c2)cc1 was read as NPC1 prom act -4%, ELG1 genotoxic -1%, Luc counter 3%, Rab9 promoter act -9% and FLuc counter 13µM*.
CCOC(=O)C1CCCN(C(=O)Cn2ncc3c(C)n(Cc4ccccc4F)c(C)c3c2=O)C1 (centres undefined) was read as SMN2 splice up -20% and FLuc counter -13%.
Screening CCOC(=O)c1[nH]c(C)c(CCC(=O)NCc2ccc(OC(C)C)cc2)c1C returned FLuc counter -10%.
Cc1ccccc1NC(=O)CSc1nc(-c2ccccc2)cn1-c1ccccc1F was read as FLuc counter 5%.
For Cc1ccc(/C=C2/NC(=O)N(Cc3ccccc3)C2=O)o1 the results were NPC1 prom act 0%, SMN2 splice up 10%, ELG1 genotoxic -1%, Luc counter -3%, Rab9 promoter act 2% and FLuc counter -17%.
`Cc1ccc(-n2ncc3c(NC4CCCCCC4)ncnc32)cc1` gave FLuc counter 0.95µM*.
Screening COc1ccc(CC(=O)Nc2ccc(-c3cn4ccccc4n3)cc2)cc1 returned NPC1 prom act inconclusive, SMN2 splice up inconclusive, ELG1 genotoxic inconclusive, Luc counter -8%, Rab9 promoter act 3.2µM* and FLuc counter 3.4µM*.
CCOCCCNC(=O)Cn1nc(CC)n2c(cc3c(OC)cccc32)c1=O was read as SMN2 splice up 8% and FLuc counter 1%.
Screening CN(C)c1ccc(C(=O)n2nnc3ccccc32)cc1 returned NPC1 prom act 5%, SMN2 splice up 2%, ELG1 genotoxic inconclusive, Luc counter inconclusive, Rab9 promoter act 2% and FLuc counter 0.13µM*.
Screening CCC1CSC(Nc2ccc(C(=O)/C=C/c3cccc(C)c3)cc2)=N1 (centres undefined) returned NPC1 prom act -4%, SMN2 splice up -59%, ELG1 genotoxic 13%, Luc counter 3%, Rab9 promoter act -3% and FLuc counter inconclusive.
For Cn1c2ccccc2c2cc(/C=N/NC(=O)c3cc(O)cc(O)c3)ccc21 the results were NPC1 prom act 2%, ELG1 genotoxic 6%, Rab9 promoter act inconclusive and FLuc counter 24µM*.
For O=C(c1cc2cc(Br)ccc2[nH]1)N1CCc2ccccc21 the results were NPC1 prom act 5µM*, ELG1 genotoxic 2%, Rab9 promoter act 22% and FLuc counter 1%.
CC1(C)CC(=O)C(C(C2=C(O)CC(C)(C)CC2=O)c2ccc(O)c([N+](=O)[O-])c2)=C(O)C1 was read as NPC1 prom act -5%, SMN2 splice up 4%, ELG1 genotoxic 4%, Luc counter -5%, Rab9 promoter act 0% and FLuc counter 24µM*.
For O=C(Nc1cccc(F)c1)c1ccc(-c2ccccc2Cl)o1 the results were NPC1 prom act -2%, SMN2 splice up 11µM*, ELG1 genotoxic inconclusive, Luc counter -11%, Rab9 promoter act -2% and FLuc counter 9.5µM*.
Screening O=C1NC(=O)/C(=C/c2ccc3c(c2)OC(F)(F)O3)S1 returned NPC1 prom act 8.2µM* and Rab9 promoter act inconclusive.
For COC(=O)Cc1c(C)c2ccc(OC(=O)c3ccco3)cc2oc1=O the results were NPC1 prom act 0%, SMN2 splice up -4%, ELG1 genotoxic 4%, Luc counter -1%, Rab9 promoter act 1% and FLuc counter 17µM*.

Screening results deposited in PubChem BioAssay by National Center for Advancing Translational Sciences (NCATS).
